Reference: PubChem BioAssay AID1851 (National Center for Advancing Translational Sciences (NCATS), 2009)
About 5,100 (32%) of roughly 16,000 compounds were called active. Roughly 25% stayed inconclusive and do not appear here. The list shows a part of the results. Values without a mark were called inactive. Calls come from the whole dose curve; as a rule, active = well fitted curve in the direction sought with a large enough effect; inconclusive = small, poorly fitted or top-dose-only effect, or effect the other way; inactive = no such curve, though single readings can be large or run the other way.

What follows are compounds tested against Cytochrome P450 3A4 (Homo sapiens) (UniProt P08684) (assay: Cytochrome panel assay with activity outcomes). Conditions: recombinant CYP, pro-luciferin dealkylation, luminescence, p450-cyp3a4; series mostly up to 57.1 µM; activity, negative = inhibition: at the top concentration.
% is set by controls: 0 for no effect and ±100 for the full control effect.

Sequence of Cytochrome P450 3A4 (Homo sapiens) (P08684 whole entry, looked up): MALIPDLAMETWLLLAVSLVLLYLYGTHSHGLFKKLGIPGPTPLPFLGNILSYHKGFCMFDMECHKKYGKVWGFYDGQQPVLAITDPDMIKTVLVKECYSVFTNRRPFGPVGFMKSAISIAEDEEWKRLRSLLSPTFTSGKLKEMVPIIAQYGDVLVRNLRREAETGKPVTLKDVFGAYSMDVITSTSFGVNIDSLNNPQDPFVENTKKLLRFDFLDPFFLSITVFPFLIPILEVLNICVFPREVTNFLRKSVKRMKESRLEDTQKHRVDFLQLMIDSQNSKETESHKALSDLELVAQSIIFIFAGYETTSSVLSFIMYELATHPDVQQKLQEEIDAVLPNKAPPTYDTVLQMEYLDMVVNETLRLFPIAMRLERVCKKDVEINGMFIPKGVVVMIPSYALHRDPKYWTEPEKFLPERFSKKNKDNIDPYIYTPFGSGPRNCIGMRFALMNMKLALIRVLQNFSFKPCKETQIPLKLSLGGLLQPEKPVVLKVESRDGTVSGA

SMILES | activity, negative = inhibition | AC50
Cc1o[nH]c(=O)c1C[C@@H](N)C(=O)O | -12.3% | –
Cc1c2ccncc2c(C)c2c1[nH]c1ccccc12 | – | 0.158 µM (active)
O=P(Nc1c(Cl)cccc1Cl)(c1ccccc1)c1nc2c(s1)CCCC2 (configuration not stated) | – | 11.2 µM (active)
NS(=O)(=O)c1cc([C@@]2(O)NC(=O)c3ccccc32)ccc1Cl | -2.87% [at 25.6 µM] | –
CC(C)CN1CC[C@@]2(CCCN(C(=O)Oc3ccccc3)C2)C1 | – | 12.6 µM (active)
OC(c1ccccc1)(c1ccccc1)C1CCCN1 (configuration not stated) | -2.76% [at 2.29 µM] | –
COc1ccc(NC(=O)N2CCCC3(CCN(C(=O)Oc4ccccc4)CC3)C2)cc1 | – | 12.6 µM (active)
C[C@](N)(CCP(=O)(O)O)C(=O)O | -14.5% | –
CCCCC/C=C\C/C=C\C/C=C\C/C=C\CCCC(=O)Nc1ccc(O)cc1 | – | 5.01 µM (active)
CCCN(CCC)[C@@H]1CCc2c(OC)cccc2[C@@H]1C | -4.58% | –
C[N+]12CCC(CC1)[C@@H](OC(=O)C(O)(c1ccccc1)c1ccccc1)C2 | -11.8% [at 25.6 µM] | –
CCSc1nnc(C(N)Cc2ccccc2)o1 (configuration not stated) | – | 11.2 µM (active)
CCC1=C(C[C@H]2NCCc3ccccc32)C[C@@H]2c3cc(OC)c(OC)cc3CCN2C1 | -26.3% [at 11.4 µM] | –
O=C1N[C@@]2(CN3CCC2CC3)C(=O)N1CN(Cc1ccccc1)c1ccccc1 | 1.78% [at 11.4 µM] | –
Cn1c(=O)c2[nH]cnc2n(C)c1=O.[CH2-][C@H](Cc1cccc2cc(C(=O)O)c(=O)oc12)OC.[Hg].[OH-] | 12.4% [at 11.4 µM] | –
CO[C@@H](C)[C@](O)(C(=O)OCC1=CCN2CC[C@@H](O)[C@H]12)C(C)C | -1.31% [at 25.6 µM] | –
C[C@@H]1O[C@H](OC2[C@@H](O)[C@H](O)C(O)[C@H](O)[C@H]2O)[C@@H](N)C[C@@H]1N=C(N)C(=O)O (some centres not stated) | 2.45% [at 11.4 µM] | –
NCCc1ccc(S(=O)(=O)F)cc1 | -11% | –
CCn1cnc2c(Nc3cccc(Cl)c3)nc(N[C@@H]3CCCC[C@H]3N)nc21 | – | 12.6 µM (active)
COc1ccc(NC(=O)NC2CC3CCCC(C2)N3Cc2ccccc2)cc1 (configuration not stated) | 16.8% | –
NC(N)=NC(=O)c1nc(Cl)c(N)nc1N | -12.3% [at 25.6 µM] | –
CCCCc1nc2ccccc2c(=O)n1-c1ccccc1[N+](=O)[O-] | – | 15.8 µM (active)
C=Cn1ccnc1P(=S)(c1nccn1C=C)C1CCCCC1 | – | 1.26 µM (active)

SMILES | activity, negative = inhibition | AC50
C/C=C(\C)C(=O)O[C@@H]1C(C)=C2[C@H]([C@@H]1OC(=O)CCCCCCC)[C@@](C)(OC(C)=O)C[C@@H](OC(=O)CCC)[C@@]1(O)[C@H]2OC(=O)[C@]1(C)O | – | 3.98 µM (active)
CC(=O)OC1=CC2=CC[C@H]3[C@H]4CCC(=O)[C@@]4(C)CC(=O)[C@]3(S)[C@]2(C)CC1 | -29.7% [at 11.4 µM] | –
NNC(N)=O | -9.12% | –
CC(C)CCn1c(N)c(C(=O)NCc2cccs2)c2nc3ccccc3nc21 | -19.7% [at 2.29 µM] | –
NO | 4.33% | –
O=C(O)[C@H]1[O][Sb][O][C@@H](C(=O)O)C1O (some centres not stated) | -10.4% [at 11.4 µM] | –
COC(=O)N1CCC2(CCN(CC(C)C)CC2)CC1 | -27.1% | –
O=C(NC1CCCCC1)NC1CC2CCC(C1)N2Cc1nnnn1Cc1ccc2c(c1)OCO2 (configuration not stated) | – | 3.16 µM (active)
CCN1CCC2(CC1)NC(CO)(CO)CO2 | 4.42% | –
CO[C@@H]([CH2][Hg])CN1C(=O)c2ccccc2S1(=O)=O.Cn1c(=O)c2nc[nH]c2n(C)c1=O | 2.75% [at 11.4 µM] | –
CCCN1CCc2cc(O)cc3c2[C@H]1Cc1ccc(O)c(O)c1-3 | inactive | –
Oc1ccc2c3c1O[C@H]1c4[nH]c5c(c4C[C@@]4(O)[C@@H](C2)N(CC2CC2)CC[C@]314)C[C@]1(O)[C@H]2Cc3ccc(O)c4c3[C@@]1(CCN2CC1CC1)[C@@H]5O4 | -17.9% | –
C#C[C@@]1(O)CC[C@@H]2[C@@H]3CCC4=CC(=O)CC[C@@]4(C)[C@H]3CC[C@]21C | -13.5% [at 25.6 µM] | –
Cc1cc2c(C(F)(F)F)cc(=O)oc2c2c1NCCC2 | -22.3% | –
COC(=O)C1(C)C=C2C(=C(C)C(=O)C2C)CN1 (configuration not stated) | -25% | –
Cc1oc(-c2ccccc2F)nc1CS(=O)CC(=O)N1CCC2(CC1)OCCO2 (configuration not stated) | – | 25.1 µM (active)
C=CCN1C(=O)NC(=O)/C(=C/c2cccn2C)C1=O | 8.88% [at 2.29 µM] | –
O=c1ccc2[nH]cc(C3=CCNCC3)c2[nH]1 | inactive | –
O=C(c1ccncc1)N1CCC2(CC1)CN(Cc1ccccc1)C2 | – | 20 µM (active)
COC(=O)c1c(C)ccc2c(O)c3c(cc12)C(=O)c1c2c(cc(O)c1C3=O)[C@@]1(C)O[C@@](C)(O2)[C@@H](O)[C@H](N(C)C)[C@H]1O | -1.78% [at 11.4 µM] | –
O=c1cc(-c2ccc(O)cc2)oc2c([C@H]3O[C@@H](CO)[C@@H](O)[C@@H](O)[C@@H]3O)c(O)cc(O)c12 | -6.72% [at 25.6 µM] | –
OC1(c2ccc(F)cc2)CCNC1 (configuration not stated) | -2.52% | –
C[C@@H]1O[C@H]1P(=O)(O)O | 9.75% | –

SMILES | activity, negative = inhibition | AC50
O=C(CCN1CC2CCC(CC2)C1)c1cccs1 | -19.3% [at 11.4 µM] | –
CC1=C(O)C(=O)[C@H]2O[C@@H]2C1=O | -6.84% | –
CCCn1c(C)c(C(=O)c2cccc3ccccc23)c2ccccc21 | -13.7% | –
NCCc1c[nH]c2ccc(OC(=O)C(=O)O)cc12 | -35.7% [at 11.4 µM] | –
c1ccc(CN2CCCC3(CCNCC3)C2)cc1 | -19.6% | –
N[C@H](Cc1c[nH]c2ccccc12)P(=O)(O)O | -2.01% [at 11.4 µM] | –
O=C1CS[C@@H](c2ccccc2Cl)c2cc(Cl)ccc2N1 | inactive | –
O=c1[nH]c(=O)n(CCC2=CCCCC2)c(O)c1C=Nc1cccc(F)c1 | 4.91% | –
O=C(C[n+]1ccc2ccccc2c1)c1ccc2ccc3ccccc3c2c1 | -29.1% [at 11.4 µM] | –
CCCc1cc2c(n1CCO)C(C)C1CN(C(=O)c3ccccc3)C(C)(C(=O)OC)C21 (configuration not stated) | – | 10 µM (active)
N[C@@H](Cc1ccccc1)P(=O)(O)O | -2.63% [at 11.4 µM] | –
CCCC[N+]12CCC(CC1)C(C(=O)c1cccs1)C2 (configuration not stated) | -11.1% | –
C[C@@H]1O[C@H](O[C@@H]2C[C@@H](O)[C@]3(CO)[C@H]4[C@H](O)C[C@]5(C)[C@@H](C6=CC(=O)OC6)CC[C@@]5(O)[C@@H]4CC[C@]3(O)C2)[C@@H](O)[C@H](O)[C@H]1O | -7.96% | –
CN(C(=O)Cc1ccc(Cl)c(Cl)c1)[C@H](CN1CCCC1)c1ccccc1 | – | 6.31 µM (active)
COc1cc(CCN)ccc1O | -4.42% | –
C[C@@H]1Cc2cc3c(cc2C(c2ccc(N)cc2)=NN1)OCO3 | – | 2.51 µM (active)
COC(=O)[C@@H]1[C@@H]2C[C@H]3c4[nH]c5cc(OC)ccc5c4CCN3C[C@@H]2C[C@H](OC(=O)/C=C\c2cc(OC)c(OC)c(OC)c2)[C@H]1OC | -25.6% [at 25.6 µM] | –
CCCC[N+]1(C)[C@@H]2CC(OC(=O)[C@@H](CO)c3ccccc3)C[C@H]1[C@H]1O[C@H]12 (some centres not stated) | -9.71% | –
CN1CCc2cccc(Cl)c2CC1 | -2.46% | –
c1ccc(C2CC2)c(OCC2=NCCN2)c1 | inactive | –
CN1C(=O)COc2c(C(=O)N[C@@H]3CN4CCC3CC4)cc(Cl)cc21 | -5.69% | –
